From PubChem BioAssay AID1159580 (chemical genetic matrix, 2015)
The campaign covered roughly 5,500 compounds. About 2,000 (36%) were called active. Roughly 18% stayed inconclusive and do not appear here. No stated cut-off is given here; in the data, active means normalized growth mostly below about 0.91 (no sharp cut-off); inconclusive means no clear call, values can overlap the other calls; inactive means mostly above about 0.92. The list shows a part of the results.

Test: chemical genetic growth profiling, strain panel (AID 1159580);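 further: tested at 20 µM; growth read once vehicle control cultures reached saturation at 30 °C; 1 = growth at the plate median or of vehicle wells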
Details: growth OD
[1] = S. cerevisiae deletion strains, locus YAL013W, strain DEP1, stronger effect = lower value
[2] = S. cerevisiae deletion strains, locus YGR229C, strain SMI1, stronger effect = lower value
[3] = S. cerevisiae deletion strains, locus YJR075W, strain HOC1, stronger effect = lower value
[4] = S. cerevisiae deletion strains, locus YMR263W, strain SAP30, stronger effect = lower value
[5] = S. cerevisiae deletion strains, locus YMR307W, strain GAS1, stronger effect = lower value

Measured: normalized growth

CCN(CC)C(C)C(=O)N1c2ccccc2Sc2ccccc21 (configuration not stated)
inactive: [1] 1 | S. cerevisiae deletion strains, locus YAL040C, strain CLN3, stronger effect = lower value 1.02 | S. cerevisiae deletion strains, locus YCL061C, strain MRC1 (second series), stronger effect = lower value 1.01 | S. cerevisiae deletion strains, locus YDR363W, strain ESC2, stronger effect = lower value 1 | S. cerevisiae deletion strains, locus YER002W, strain NOP16, stronger effect = lower value 1.02 | [2] 1.04 | [3] 1.07 | [4] 1.01 | [5] 0.999 | S. cerevisiae deletion strains, locus YNL128W, strain TEP1, stronger effect = lower value 0.997 | S. cerevisiae deletion strains, locus YNL175C, strain NOP13, stronger effect = lower value 1.04 | S. cerevisiae deletion strains, locus YNL197C, strain WHI3, stronger effect = lower value 1.03 | S. cerevisiae deletion strains, locus YNL224C, strain SQS1, stronger effect = lower value 1.02 | S. cerevisiae deletion strains, locus YOR083W, strain WHI5 (second series), stronger effect = lower value 1.02 | S. cerevisiae deletion strains, locus YPL241C, strain CIN2, stronger effect = lower value 1.01

CCC(=O)c1ccc2c(c1)N(CC(C)N(C)C)c1ccccc1S2 (configuration not stated)
inactive: [1] 0.983 | S. cerevisiae deletion strains, locus YBR021W, strain FUR4, stronger effect = lower value 0.88 | S. cerevisiae deletion strains, locus YBR229C, strain ROT2, stronger effect = lower value 0.994 | S. cerevisiae deletion strains, locus YCL029C, strain bik1, stronger effect = lower value 1.02 | S. cerevisiae deletion strains, locus YDL035C, strain GPR1, stronger effect = lower value 0.979 | S. cerevisiae deletion strains, locus YDL074C, strain BRE1, stronger effect = lower value 0.95 | S. cerevisiae deletion strains, locus YDL101C, strain DUN1, stronger effect = lower value 0.986 | S. cerevisiae deletion strains, locus YDL134C, strain PPH21, stronger effect = lower value 0.96 | S. cerevisiae deletion strains, locus YDL185W, strain tfp1, stronger effect = lower value 0.995 | S. cerevisiae deletion strains, locus YDL192W, strain arf1, stronger effect = lower value 1.01 | S. cerevisiae deletion strains, locus YDR101C, strain arx1, stronger effect = lower value 1.01 | S. cerevisiae deletion strains, locus YDR162C, strain NBP2, stronger effect = lower value 0.988 | S. cerevisiae deletion strains, locus YDR318W, strain mcm21, stronger effect = lower value 0.994 | S. cerevisiae deletion strains, locus YDR388W, stronger effect = lower value 1 | S. cerevisiae deletion strains, locus YDR502C, strain sam2, stronger effect = lower value 0.986 | S. cerevisiae deletion strains, locus YEL061C, strain CIN8, stronger effect = lower value 0.998 | S. cerevisiae deletion strains, locus YER110C, stronger effect = lower value 1.02 | S. cerevisiae deletion strains, locus YER155C, strain BEM2, stronger effect = lower value 0.989 | S. cerevisiae deletion strains, locus YER167W, strain BCK2, stronger effect = lower value 0.998 | S. cerevisiae deletion strains, locus YGL078C, strain dbp3, stronger effect = lower value 1.01 | S. cerevisiae deletion strains, locus YGL086W, strain mad1, stronger effect = lower value 0.99 | S. cerevisiae deletion strains, locus YGL248W, strain PDE1, stronger effect = lower value 0.966 | S. cerevisiae deletion strains, locus YGR078C, strain PAC10, stronger effect = lower value 0.992 | S. cerevisiae deletion strains, locus YGR135W, strain pre9, stronger effect = lower value 0.97 | [2] 0.949 | S. cerevisiae deletion strains, locus YGR252W, strain gcn5, stronger effect = lower value 0.806 | S. cerevisiae deletion strains, locus YHR030C, strain SLT2, stronger effect = lower value 0.997 | S. cerevisiae deletion strains, locus YHR079C, strain IRE1 (second series), stronger effect = lower value 1.01 | S. cerevisiae deletion strains, locus YHR094C, strain hxt1, stronger effect = lower value 1.02 | S. cerevisiae deletion strains, locus YHR129C, strain ARP1, stronger effect = lower value 0.993 | S. cerevisiae deletion strains, locus YHR200W, strain rpn10, stronger effect = lower value 1 | S. cerevisiae deletion strains, locus YIL066C, strain RNR3, stronger effect = lower value 0.985 | S. cerevisiae deletion strains, locus YIL073C, strain SPO22, stronger effect = lower value 1.01 | S. cerevisiae deletion strains, locus YIL125W, strain kgd1, stronger effect = lower value 1.01 | S. cerevisiae deletion strains, locus YIR030C, strain dcg1, stronger effect = lower value 1.01 | S. cerevisiae deletion strains, locus YJL095W, strain BCK1, stronger effect = lower value 0.889 | S. cerevisiae deletion strains, locus YJL134W, strain LCB3, stronger effect = lower value 0.996 | S. cerevisiae deletion strains, locus YJL168C, strain set2, stronger effect = lower value 1 | S. cerevisiae deletion strains, locus YJL187C, strain SWE1 (second series), stronger effect = lower value 0.99 | S. cerevisiae deletion strains, locus YJR043C, strain POL32, stronger effect = lower value 0.96 | [3] 0.99 | S. cerevisiae deletion strains, locus YKL009W, strain mrt4, stronger effect = lower value 0.999 | S. cerevisiae deletion strains, locus YKL068W, stronger effect = lower value 0.999 | S. cerevisiae deletion strains, locus YKL085W, strain MDH1 (second series), stronger effect = lower value 0.999 | S. cerevisiae deletion strains, locus YKL085W, strain MDH1, stronger effect = lower value 0.999 | S. cerevisiae deletion strains, locus YKL190W, strain CNB1, stronger effect = lower value 0.99 | S. cerevisiae deletion strains, locus YKR001C, strain vps1, stronger effect = lower value 0.967 | S. cerevisiae deletion strains, locus YLR039C, strain RIC1, stronger effect = lower value 1.3 | S. cerevisiae deletion strains, locus YLR058C, strain SHM2, stronger effect = lower value 0.985 | S. cerevisiae deletion strains, locus YLR102C, strain apc9, stronger effect = lower value 1.02 | S. cerevisiae deletion strains, locus YLR262C, strain YPT6, stronger effect = lower value 1.35 | S. cerevisiae deletion strains, locus YLR268W, strain sec22, stronger effect = lower value 0.986 | S. cerevisiae deletion strains, locus YLR330W, strain CHS5, stronger effect = lower value 0.996 | S. cerevisiae deletion strains, locus YLR342W, strain FKS1 (second series), stronger effect = lower value 0.921 | S. cerevisiae deletion strains, locus YLR371W, strain rom2, stronger effect = lower value 1.03 | S. cerevisiae deletion strains, locus YLR418C, strain cdc73, stronger effect = lower value 0.9 | S. cerevisiae deletion strains, locus YML016C, strain PPZ1, stronger effect = lower value 0.994 | S. cerevisiae deletion strains, locus YML032C, strain rad52, stronger effect = lower value 0.982 | S. cerevisiae deletion strains, locus YML124C, strain tub3, stronger effect = lower value 1.01 | S. cerevisiae deletion strains, locus YMR078C, strain ctf18, stronger effect = lower value 1.01 | S. cerevisiae deletion strains, locus YMR223W, strain ubp8, stronger effect = lower value 0.963 | [4] 0.973 | [5] 1.01 | S. cerevisiae deletion strains, locus YNL067W, strain RPL9B, stronger effect = lower value 0.99 | S. cerevisiae deletion strains, locus YNL153C, strain GIM3, stronger effect = lower value 0.98 | S. cerevisiae deletion strains, locus YNL233W, strain BNI4, stronger effect = lower value 0.951 | S. cerevisiae deletion strains, locus YNL250W, strain rad50, stronger effect = lower value 1.01 | S. cerevisiae deletion strains, locus YNL271C, strain bni1, stronger effect = lower value 1.01 | S. cerevisiae deletion strains, locus YNL298W, strain CLA4, stronger effect = lower value 1.01 | S. cerevisiae deletion strains, locus YNL307C, strain MCK1, stronger effect = lower value 0.996 | S. cerevisiae deletion strains, locus YNR052C, strain pop2, stronger effect = lower value 1 | S. cerevisiae deletion strains, locus YOL006C, strain TOP1, stronger effect = lower value 0.852 | S. cerevisiae deletion strains, locus YOL012C, strain htz1 0.881 | S. cerevisiae deletion strains, locus YOL147C, strain pex11, stronger effect = lower value 1.01 | S. cerevisiae deletion strains, locus YOR061W, strain CKA2, stronger effect = lower value 0.999 | S. cerevisiae deletion strains, locus YOR069W, strain VPS5, stronger effect = lower value 0.996 | S. cerevisiae deletion strains, locus YOR136W, strain idh2, stronger effect = lower value 1 | S. cerevisiae deletion strains, locus YOR144C, strain elg1, stronger effect = lower value 1.01 | S. cerevisiae deletion strains, locus YOR184W, strain ser1, stronger effect = lower value 1.01 | S. cerevisiae deletion strains, locus YOR316C, strain cot1, stronger effect = lower value 1.02 | S. cerevisiae deletion strains, locus YPL055C, strain LGE1, stronger effect = lower value 0.949 | S. cerevisiae deletion strains, locus YPR119W, strain clb2, stronger effect = lower value 1.01 | S. cerevisiae deletion strains, locus YPR141C, strain kar3, stronger effect = lower value 1.01 | S. cerevisiae deletion strains, locus YPR163C, strain tif3, stronger effect = lower value 1 | S. cerevisiae deletion strains, locus YPR167C, strain met16, stronger effect = lower value 1.02 | S. cerevisiae deletion strains, strain wtn01, stronger effect = lower value 0.99 | S. cerevisiae strains, strain wild type, stronger effect = lower value 0.991
